According to paper PMC7819943, “Rice protein-binding microarrays: a tool to detect cis-acting elements near promoter regions in rice”:
The full ranking holds about 68,000 sequences; the median of “fluorescence intensity (a.u.)” is about 9,100, and the highest 2% start at about 16,000. Only a selection was taken, and the highest values are over-represented in it overall.

target: OsWRKY34 (Oryza sativa, UniProt Q0JBA9 1-250); test: protein-binding microarray (RPBM); PBS, 2% BSA, 51.3 ng/ul salmon testes DNA, 50 uM zinc acetate, 200 nM TF, 25 C, 1 h; high values mean tight binding; conditions: protein: recombinant; tags: N-terminal polyhistidine and DsRed monomer fusion (pET32a); label: CyDye5-dUTP incorporated in the synthesized complementary strand; 3' TTTTT single-stranded linker to array surface; dsDNA, one strand shown
Outline: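 Ni–NTA purification followed expression in E. coli BL21-CodonPlus of transcription factors fused N-terminally to a polyhistidine tag and DsRed. At 200 nM in PBS with 2% BSA, salmon testes DNA and 50 µM zinc acetate, the protein was incubated for 1 h at 25 °C with a custom Agilent array that had been primer-extended with Cy5-dUTP and blocked with 2% BSA. After washing, the array was read on an Axon 4000B scanner. The binding signal is per-feature fluorescence intensity in arbitrary units.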

OsWRKY34, sequence (Q0JBA9 entry or part of it): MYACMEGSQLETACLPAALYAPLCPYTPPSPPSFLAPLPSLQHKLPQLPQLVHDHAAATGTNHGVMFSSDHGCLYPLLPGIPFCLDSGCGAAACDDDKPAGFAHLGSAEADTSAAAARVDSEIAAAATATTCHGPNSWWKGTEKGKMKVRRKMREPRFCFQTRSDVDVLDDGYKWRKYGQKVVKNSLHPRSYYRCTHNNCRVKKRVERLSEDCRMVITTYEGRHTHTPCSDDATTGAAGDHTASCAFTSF

| Sequence | binding signal |
| --- | --- |
| CGCGCCCTCCTCCGCCGCCGCTCGCCGCCGTTCGTCTCCGCGGAGTCACCTAGTGCAG | 9840 fluorescence intensity (a.u.) |
| CTCCGTAAGCTCCAGCCCACTGCCACCGCTGCTCCAGCTACGGAGTCACCTAGTGCAG | 8250 fluorescence intensity (a.u.) |
| TTTTGACGACCCTAGCAATATTGCTATACACTCTTCATTCCGGAGTCACCTAGTGCAG | 10700 fluorescence intensity (a.u.) |
| GCGAGGTCGGGGAGGTGGGTGCACAGTGCCCTGCGAGATGCGGAGTCACCTAGTGCAG | 8120 fluorescence intensity (a.u.) |
| ATTTTTTTGGGCGCGGGTTGGAGCCGGTTTGACTAAAAGGCGGAGTCACCTAGTGCAG | 8310 fluorescence intensity (a.u.) |
| GATTGTATATGCCTGATAGGACTAGTTAGTGTGTTTTCTTCGGAGTCACCTAGTGCAG | 9220 fluorescence intensity (a.u.) |
| CAGGTGGACGGCGGTGGTGGTGGTGGTGGTGGCGGCGATGCGGAGTCACCTAGTGCAG | 17000 fluorescence intensity (a.u.) |
| GATTCATCGATCTTTTACGAGTACTATTTTTGTGATTATTCGGAGTCACCTAGTGCAG | 11300 fluorescence intensity (a.u.) |
| CACCGTTGATTTTTTAGCACATGTTTGACCGTTCGTCTTACGGAGTCACCTAGTGCAG | 12900 fluorescence intensity (a.u.) |
| TTTTTGGGTTGGGTTGGGGACGCGCTGTTTCGACGTGGGGCGGAGTCACCTAGTGCAG | 19000 fluorescence intensity (a.u.) |
| TCGCGCGTGTCACTGGGTTTGGGTTGGGTCTCTCTCTCTCCGGAGTCACCTAGTGCAG | 18400 fluorescence intensity (a.u.) |
| GGTGGGTTTCGTGGTACGGCTCGCTCTCGTGGTGGGGAATCGGAGTCACCTAGTGCAG | 19700 fluorescence intensity (a.u.) |
| TCTCTCTCTCTCCTTCGGCTCATTCGTCACTGTTCCACCGCGGAGTCACCTAGTGCAG | 11300 fluorescence intensity (a.u.) |
| GGAGGTGGAGGCGGCGGAGGAGGTGGTGGTGGAGGTGGAGCGGAGTCACCTAGTGCAG | 17900 fluorescence intensity (a.u.) |
| GCTTCAAACTCGAGCTTCTACCAGTACCAGCTACCAGGTGCGGAGTCACCTAGTGCAG | 8190 fluorescence intensity (a.u.) |
| ATGACTTTAATATGTTAGCTTTTCATGCATGTGTCAATTTCGGAGTCACCTAGTGCAG | 8700 fluorescence intensity (a.u.) |
| AAGCTAGTCAAACCGTTGACTACCACTGTCTTTGTTGCGCCGGAGTCACCTAGTGCAG | 16800 fluorescence intensity (a.u.) |
| TCAACTCCTCCCTGAGTCTAGTCCCGATCCGCCGTTGACCCGGAGTCACCTAGTGCAG | 13000 fluorescence intensity (a.u.) |
| CCGTTGACTTTTTAGTACGTGTTTGATTCATTCTTAAATACGGAGTCACCTAGTGCAG | 16200 fluorescence intensity (a.u.) |
| TGCTCGGACCATTCCCCGCCCACCATCGCTGCACACTTTTCGGAGTCACCTAGTGCAG | 17200 fluorescence intensity (a.u.) |
| ATTTGACACCGTTAACCTTTTAGCACATGTTTGACCGTTCCGGAGTCACCTAGTGCAG | 11900 fluorescence intensity (a.u.) |
| AGTTTCAGTAGCCTCGCCGATCGACTTGCCACACCGCCGTCGGAGTCACCTAGTGCAG | 9260 fluorescence intensity (a.u.) |
| AGGTGAGGTGGAGGAGGAGGAGGAGGAGGAGATCGGGATGCGGAGTCACCTAGTGCAG | 8790 fluorescence intensity (a.u.) |

| Sequence | binding signal |
| --- | --- |
| TGTGATAGGCTTCAATGTTTAATCTCACCATCGATTGTTACGGAGTCACCTAGTGCAG | 9500 fluorescence intensity (a.u.) |
| ATCCTCATATCGTGTATCCGTATTCGTATCCCCGTATTTGCGGAGTCACCTAGTGCAG | 8230 fluorescence intensity (a.u.) |
| ATCTTCGGTGTACTATTGGGTCATGATTTGACCCATCTAACGGAGTCACCTAGTGCAG | 24900 fluorescence intensity (a.u.) |
| ATTTTTTATGGGTGTTTGGTTAGTGGGTGGGAGTGGGATACGGAGTCACCTAGTGCAG | 12000 fluorescence intensity (a.u.) |
| GGTAGGGCTGCCGCCGGTGGGTAGGGGTGGTGGATTTTTTCGGAGTCACCTAGTGCAG | 14400 fluorescence intensity (a.u.) |
| CGAATGGTCAAACATGTAGAAAAAAGTCAACGGTGTCATCCGGAGTCACCTAGTGCAG | 16900 fluorescence intensity (a.u.) |
| TGGCATCATCGACCATACACTTTTGTCAATCCGTTCAGCTCGGAGTCACCTAGTGCAG | 8910 fluorescence intensity (a.u.) |
| TTGGATTGGTTTCTTTCTGCTCTGTTGCAGCTCCGTTGTCCGGAGTCACCTAGTGCAG | 9560 fluorescence intensity (a.u.) |
| TCTTTTTTCCATCCATCTTTTTTTCGCCGTTCTTTCCGGTCGGAGTCACCTAGTGCAG | 8220 fluorescence intensity (a.u.) |
| GATCTCATCCCGTCCCGTCATCTGCTTCCTCTCTCGGAACCGGAGTCACCTAGTGCAG | 16900 fluorescence intensity (a.u.) |
| CCTCATCACAAAATGTTTGACGCTGTTGACTTTTTTAAAACGGAGTCACCTAGTGCAG | 15900 fluorescence intensity (a.u.) |
| GGCGCCGTCGTCTTCTTTCCCACGCCGCCGCCGCCGTCAACGGAGTCACCTAGTGCAG | 8600 fluorescence intensity (a.u.) |
| CGTTGACTTTTTTAAATATGTTTGACCGTTTATGTTATTTCGGAGTCACCTAGTGCAG | 44100 fluorescence intensity (a.u.) |
| ATAGCACCTCGAAACACCAAACTATTGCTATTAACATTTTCGGAGTCACCTAGTGCAG | 9650 fluorescence intensity (a.u.) |
| CTACCTCTATATTTTAATTTTAATGTATGACGTCGTTGACCGGAGTCACCTAGTGCAG | 11100 fluorescence intensity (a.u.) |
| TATTTTTTGCTATTATCTTTCGTGTAAGCTATTTCTCTATCGGAGTCACCTAGTGCAG | 9170 fluorescence intensity (a.u.) |
| TTTTTTTCGGTCTCAATATTTTTTTTTCTCACGTCTTTCGCGGAGTCACCTAGTGCAG | 10800 fluorescence intensity (a.u.) |
| AGAGGAGGAGAGTGGTGGTGGTGCGAGAGGGAGGGAGATGCGGAGTCACCTAGTGCAG | 9230 fluorescence intensity (a.u.) |
| CACTAGGTGAGCAATTTTGTTACCACGTCCATGTGCTGATCGGAGTCACCTAGTGCAG | 8810 fluorescence intensity (a.u.) |
| CTCCGTCCTTAAATATTTGACGTCGTTGACTTTTTTAAACCGGAGTCACCTAGTGCAG | 26000 fluorescence intensity (a.u.) |
| ATATTACTGGTGTTTACTTGCTTTTCTTTTTTTAAAAAAACGGAGTCACCTAGTGCAG | 9160 fluorescence intensity (a.u.) |
| AGTAAGAGATCTCAAATTGATATGGGTTCTTGTTTTATATCGGAGTCACCTAGTGCAG | 8150 fluorescence intensity (a.u.) |
